TDP1 cell noCPT: qHTS for Inhibitors of human tyrosyl-DNA phosphodiesterase 1 (TDP1): qHTS in cells in absence of CPT | AID 686978, 2013 | hit rate 15% among 420,000 | Potency, µM (titrated, usually from 46.2 µM), for inactives: top-dose activity change, negative = growth inhibition, most hits filed as inhibitors | DT40 Tdp1-/- hTDP1 cells, no CPT, ATP luminescence, 48 h; note: potency is the fitted concentration of half-maximal effect; nearly all actives have a fitted effect of over 55% in size
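Stably hTDP1-transfected Tdp1-null chicken DT40 cells were treated with library compounds minus camptothecin and grown for at least 48 hr at 37 °C, after which cellular ATP was quantified by luminescence.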
TDP1 cell CPT: DT40-hTDP1 cell growth loss with CPT | hit rate 12% among 420,000 | chicken DT40 Tdp1-/-;hTDP1 cells + 20 nM CPT, ATP luminescence, 48 h | Potency, µM (top dose mostly 46.2 µM), inactives show at the top dose activity change, negative = growth inhibition, usual class: inhibitors; note: potency is the fitted concentration of half-maximal effect; nearly all actives have a fitted effect of over 55% in size
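Chicken DT40 Tdp1-/- cells complemented with human TDP1, 400 cells/well, exposed to compounds plus 20 nM camptothecin for at least 48 h at 37 C; viability read as ATP content by CellTiter-Glo luminescence.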
ELG1 DNA repair: ELG1-dependent DNA repair inhibition. HEK293T ELG1-luciferase reporter, luminescence, 16 h; DNA damage induced by 5-fluorouridine. Potency, µM (highest dose often 46.1 µM), inactives show at the top dose activity change, negative = inhibition, hits mostly inhibitors. hit rate 2.3% among 330,000; note: potency is the fitted concentration of half-maximal effect; nearly all actives have a fitted effect of over 55% in size
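Overnight (16 hr) co-exposure of 2,000 cells/well to 5-fluorouridine and compound at 37 °C preceded detection. Luciferase was quantified via ONE-Glo luminescence; loss of signal denotes inhibition.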
HT1080 IDH1KD tx: HT-1080 IDH1 knockdown cell toxicity (counter line) | HT-1080 IDH1 knockdown viability, ATP luminescence, 48 h | Potency, µM (doses to about 46.1 µM), inactives show at the highest dose activity, negative = toxicity, most hits filed as cytotoxic | hit rate 2% among 360,000 | AID 686971;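 note: potency is the fitted concentration of half-maximal effect; 0% = DMSO wells and -100% = cell-free medium wells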
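Knockdown cells (IDH1KD HT-1080) received compounds 2 h after plating at 750 cells/well and were kept 48 h at 37 °C in 5% FBS RPMI. A CellTiter-Glo luminescence read gave % activity for curve fitting.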
IL1B secr inh: inflammasome signaling inhibition, IL-1 beta readout; THP-1 LPS/ATP IL-1B secretion, AlphaLISA, 16 h; hits give low values; activity change, % at 57.5 µM; hit rate 4.7% among 360,000; in the data active = activity change below about -50%; inconclusive = mostly about -30% to -49%
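THP-1 cells pretreated 1 hr with compounds (up to 57.5 uM final), then stimulated with LPS (250 ng/mL final) plus ATP (1.25 mM final); secreted IL-1B measured by AlphaLISA after 16 hr, decreased signal indicating inhibition.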
HT1080NT lethal: kills 2HG-producing HT-1080-NT fibrosarcoma cells. HT-1080-NT fibrosarcoma viability, CellTiter-Glo ATP luminescence, 48 h. Potency, µM (top dose mostly 46.1 µM), for the others: top-dose activity, negative = less viability, actives largely listed as cytotoxic. hit rate 1.6% among 360,000;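 note: NT is the 2HG producing partner of a matched IDH1 knockdown line; potency is the fitted concentration of half-maximal effect; 0% = DMSO-treated cells and -100% = media-only wells without cells; nearly all actives have a fitted effect of over 55% in size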
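Fibrosarcoma NT cells, 750 per well in 5% FBS RPMI, were exposed to compound for 48 hours. Viability: CellTiter-Glo luminescence.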
* marks the source's active call; other numbers are inactive results; ! = not confirmed by another sample; [ ] = remark or other dose. This is a sample that favours compounds with a hit; in the whole collection about 19% have one here. Unless noted, calls come from the whole dose curve; as a rule, active = well fitted curve in the direction sought with a large enough effect; inconclusive = small, poorly fitted or top-dose-only effect, or another doubt; inactive = no such curve, though single readings can be large; an effect the other way counts as inactive or inconclusive. Unless noted, % is set by controls: 0 for no effect and ±100 for the full control effect.

How did COc1ccc(-c2ccc(C(=O)NCc3ccco3)c3occc23)c(C)c1 do in these assays?
TDP1 cell noCPT: inconclusive; TDP1 cell CPT: inconclusive; HT1080 IDH1KD tx: inconclusive; IL1B secr inh: -53*; HT1080NT lethal: inconclusive

How did Cc1ccccc1OCc1nnc(SCc2cc(=O)c3ccc(C)c(C)c3[nH]2)n1C do in these assays?
TDP1 cell noCPT: 16µM*; TDP1 cell CPT: inconclusive

What do the screens show for `O=[N+]([O-])c1ccc2oc(C(O)c3cccc(Cl)c3)cc2c1` (stereo unspecified)?
TDP1 cell noCPT: 12µM*; TDP1 cell CPT: inconclusive; ELG1 DNA repair: -1%; HT1080 IDH1KD tx: -19%; IL1B secr inh: -93*; HT1080NT lethal: -29%

How did COc1cccc(/C=C/c2nc(S(=O)(=O)c3ccccc3)c(N(C)C)o2)c1 do in these assays?
TDP1 cell noCPT: inconclusive; TDP1 cell CPT: inconclusive; ELG1 DNA repair: -28%; HT1080 IDH1KD tx: 10%; IL1B secr inh: inconclusive; HT1080NT lethal: 10%

What do the screens show for `COc1ccc(N2CCN(C(=O)c3oc4ccccc4c3NC(=O)Cc3cccc(OC)c3)CC2)cc1`?
TDP1 cell noCPT: inconclusive; TDP1 cell CPT: inconclusive; ELG1 DNA repair: -28%; HT1080 IDH1KD tx: -4%; IL1B secr inh: -22; HT1080NT lethal: 4%

How did CCOc1ccccc1NC(=O)c1ccc(S(=O)(=O)N(C)c2ccccc2)cc1 do in these assays?
TDP1 cell noCPT: inconclusive; TDP1 cell CPT: -20%; ELG1 DNA repair: 0%; HT1080 IDH1KD tx: 0%; IL1B secr inh: 0; HT1080NT lethal: 6%

Results for COc1cccc(C(=O)NCC(c2ccc(N(C)C)cc2)N2CCc3ccccc32)c1OC (stereo unspecified) ?
TDP1 cell noCPT: 15µM*; TDP1 cell CPT: 15µM*

Results for O=C(c1cc(-c2ccc(O)cc2)on1)N1CCN(c2ccccc2)CC1 ?
TDP1 cell noCPT: inconclusive; TDP1 cell CPT: 18µM*!; ELG1 DNA repair: -11%; HT1080 IDH1KD tx: -5%; IL1B secr inh: -54*; HT1080NT lethal: -20%

What do the screens show for `Cc1ccc(NC(=O)C2(c3ccccc3)CC2(Cl)Cl)cc1C` (stereo unspecified)?
TDP1 cell noCPT: 16µM*; TDP1 cell CPT: inconclusive; ELG1 DNA repair: inconclusive; HT1080 IDH1KD tx: -2%; IL1B secr inh: -10; HT1080NT lethal: -1%

How did COc1cccc(CC2(CO)CCCN(Cc3cc(F)ccc3-n3cccn3)C2)c1 (stereo unspecified) do in these assays?
TDP1 cell noCPT: inconclusive; TDP1 cell CPT: inconclusive; ELG1 DNA repair: -4%; HT1080 IDH1KD tx: inconclusive; IL1B secr inh: -3; HT1080NT lethal: inconclusive

What do the screens show for `O=C(CN1C(=O)CCSc2ccc(S(=O)(=O)N3CCCC3)cc21)Nc1ccccc1`?
TDP1 cell noCPT: -1%; TDP1 cell CPT: -4%; ELG1 DNA repair: 10%; HT1080 IDH1KD tx: 1%; IL1B secr inh: 9; HT1080NT lethal: 11%

Results for CCOC(=O)c1nn(-c2ccc(F)cc2)c(-c2ccccc2)c1C(=O)c1ccccc1 ?
TDP1 cell noCPT: 16µM*; TDP1 cell CPT: inconclusive; ELG1 DNA repair: inconclusive; HT1080 IDH1KD tx: -24%; IL1B secr inh: 6; HT1080NT lethal: -20%

Results for O=C(C1CCC(CNc2nc(=S)[nH]c3ccccc23)CC1)N1CCN(c2ccccn2)CC1 (stereo unspecified) ?
TDP1 cell noCPT: 18µM*; TDP1 cell CPT: 18µM*; ELG1 DNA repair: inconclusive; HT1080 IDH1KD tx: 4%; IL1B secr inh: inconclusive; HT1080NT lethal: 6%

What do the screens show for `CCOC(=O)N1CCN(C(=O)CSc2nc3c([nH]c4ccccc43)c(=O)n2CC)CC1`?
TDP1 cell noCPT: 15µM*; TDP1 cell CPT: inconclusive; ELG1 DNA repair: inconclusive; HT1080 IDH1KD tx: -3%; IL1B secr inh: -9; HT1080NT lethal: 1%

Results for COc1cccc(-c2cncnc2N(C)Cc2ccco2)c1 ?
TDP1 cell noCPT: -17%; TDP1 cell CPT: -11%

What do the screens show for `CCCSc1ccc([C@@H]2[C@@H]3C(=O)N(C)C(=O)[C@@H]3[C@]3(C(=O)OC)CCCN23)cc1OC`?
TDP1 cell noCPT: inconclusive; TDP1 cell CPT: 18µM*; ELG1 DNA repair: -3%; HT1080 IDH1KD tx: 1%; IL1B secr inh: 10; HT1080NT lethal: 0%

Results for C=CCN(c1ccccc1)S(=O)(=O)c1cccc(C(=O)Nc2ccncc2)c1 ?
TDP1 cell noCPT: 21µM*; TDP1 cell CPT: 23µM*; ELG1 DNA repair: inconclusive; HT1080 IDH1KD tx: -16%; IL1B secr inh: inconclusive; HT1080NT lethal: inconclusive

Results for CC(OC(=O)CN1C(=O)c2ccccc2C1=O)C(=O)NC1CCCCC1 (stereo unspecified) ?
TDP1 cell noCPT: 2%; TDP1 cell CPT: -7%; ELG1 DNA repair: 7%; HT1080 IDH1KD tx: 11%; IL1B secr inh: -7; HT1080NT lethal: 10%

What do the screens show for `CCCNC(=O)C1(C)CCN(C(=O)c2oc3ccccc3c2C)C1` (stereo unspecified)?
TDP1 cell noCPT: -15%; TDP1 cell CPT: -8%; HT1080 IDH1KD tx: 26%; IL1B secr inh: 15; HT1080NT lethal: 0%

Results for Cc1ccc(-c2cc(C(=O)NCc3cnn(C)c3C)c3cc(Br)ccc3n2)cc1 ?
TDP1 cell noCPT: inconclusive; TDP1 cell CPT: inconclusive; ELG1 DNA repair: 11%; HT1080 IDH1KD tx: inconclusive; IL1B secr inh: 134; HT1080NT lethal: inconclusive

What do the screens show for `Cc1cccc(Nc2nc(-c3cccs3)cs2)n1`?
TDP1 cell noCPT: 23µM*; TDP1 cell CPT: inconclusive; ELG1 DNA repair: inconclusive; HT1080 IDH1KD tx: -28%; IL1B secr inh: -15; HT1080NT lethal: -18%

What do the screens show for `COCCn1c(SCc2ccc(C(=O)OC)o2)nc2ccccc2c1=O`?
TDP1 cell noCPT: 21µM*; TDP1 cell CPT: inconclusive; ELG1 DNA repair: inconclusive; HT1080 IDH1KD tx: 7%[9.24 µM]; IL1B secr inh: -18; HT1080NT lethal: inconclusive

Results for CCCCCCc1cc2cc(C(=O)NCc3ccccc3)c(=N)oc2cc1O ?
TDP1 cell noCPT: inconclusive; TDP1 cell CPT: inconclusive; ELG1 DNA repair: 0%; HT1080 IDH1KD tx: -2%; IL1B secr inh: -17; HT1080NT lethal: 9%

What do the screens show for `O=C(NCCC1=CCCCC1)c1ccc2c(c1)ncn2-c1cccc(Cl)c1`?
TDP1 cell noCPT: 15µM*; TDP1 cell CPT: 16µM*

Results for Cc1cc2ccccn2c1C(=O)c1ccc([N+](=O)[O-])o1 ?
TDP1 cell noCPT: 18µM*; TDP1 cell CPT: 23µM*; ELG1 DNA repair: inconclusive; HT1080 IDH1KD tx: 16µM*; IL1B secr inh: -99*; HT1080NT lethal: inconclusive

What do the screens show for `CCC1(c2ccc(F)cc2)NC(=O)N(CC(=O)NCC(=O)Nc2cccc(C)c2C)C1=O` (stereo unspecified)?
TDP1 cell noCPT: -8%; TDP1 cell CPT: 10%; ELG1 DNA repair: 2%; HT1080 IDH1KD tx: -5%; IL1B secr inh: 25; HT1080NT lethal: -7%

What do the screens show for `COc1ccc(/C=N/Nc2cc(C)nc3ccc(Br)cc23)cc1`?
TDP1 cell noCPT: 8.2µM*; TDP1 cell CPT: inconclusive; ELG1 DNA repair: inconclusive; HT1080 IDH1KD tx: 21µM*; IL1B secr inh: -101*; HT1080NT lethal: 7.3µM*
